Experimental data taken from the supplement of paper PMC7765376.
Counter-ions that a name gives are not always drawn. The full ranking holds about 1,500 compounds; the median of “Excess HSA synergy score (sum over dose matrix of excess over highest single agent)” is about 43, and the lowest 2% start at about -900. The full list was thinned out, with the lowest values kept by preference.

Tested on: PEO-1
Test: Excess HSA synergy score (sum over dose matrix of excess over highest single agent) (score (summed % response)); higher = less synergy / more antagonism (negative = synergy)
Conditions: 72 h, read-out: viability/apoptosis luminescence (CellTiter-Glo or Caspase3-Glo / not stated per table)
[1] = matrix design: 6x6, 5-fold dilutions (primary screen)
[2] = matrix design: 10x10, 9-step dilutions (confirmatory)

Row | SMILES | Excess HSA synergy score [1] | Excess HSA synergy score [2]
1 | COc1ccc(S(=O)(=O)N(C(C)=O)c2ccccc2/C=C/c2cc[n+]([O-])cc2)cc1 + CC[C@H](NC(=O)[C@H](C)NC)C(=O)N1C[C@@H](O)C[C@H]1Cc1c(-c2[nH]c3cc(F)ccc3c2C[C@@H]2C[C@H](O)CN2C(=O)[C@H](CC)NC(=O)[C@H](C)NC)[nH]c2cc(F)ccc12 [Birinapant] | -72.6 | –
2 | N#CN=C(NCCCCCCOc1ccc(Cl)cc1)Nc1ccncc1 + CC[C@H](NC(=O)[C@H](C)NC)C(=O)N1C[C@@H](O)C[C@H]1Cc1c(-c2[nH]c3cc(F)ccc3c2C[C@@H]2C[C@H](O)CN2C(=O)[C@H](CC)NC(=O)[C@H](C)NC)[nH]c2cc(F)ccc12 [Birinapant] | -214 | -1410
3 | C/C(=N\NC(=S)N1CCC1)c1ccccn1 + CC[C@H](NC(=O)[C@H](C)NC)C(=O)N1C[C@@H](O)C[C@H]1Cc1c(-c2[nH]c3cc(F)ccc3c2C[C@@H]2C[C@H](O)CN2C(=O)[C@H](CC)NC(=O)[C@H](C)NC)[nH]c2cc(F)ccc12 [Birinapant] | -323 | -1630
4 | CC(C)C[C@@H](C=O)NC(=O)[C@H](CC(C)C)NC(=O)[C@H](CC(C)C)NC(=O)OCc1ccccc1 + CC[C@H](NC(=O)[C@H](C)NC)C(=O)N1C[C@@H](O)C[C@H]1Cc1c(-c2[nH]c3cc(F)ccc3c2C[C@@H]2C[C@H](O)CN2C(=O)[C@H](CC)NC(=O)[C@H](C)NC)[nH]c2cc(F)ccc12 [Birinapant] | 36.9 | –
5 | Cc1n[nH]c(C)c1Cc1sc2c(c1C(=O)N1C[C@H](O)CO1)c(=O)n(C)c(=O)n2CC(C)C + CC[C@H](NC(=O)[C@H](C)NC)C(=O)N1C[C@@H](O)C[C@H]1Cc1c(-c2[nH]c3cc(F)ccc3c2C[C@@H]2C[C@H](O)CN2C(=O)[C@H](CC)NC(=O)[C@H](C)NC)[nH]c2cc(F)ccc12 [Birinapant] | 60.3 | –
6 | COc1ccc(-c2ccc3c(N4CCOCC4)nc(N4C[C@@H](C)O[C@@H](C)C4)nc3n2)cc1CO + CC[C@H](NC(=O)[C@H](C)NC)C(=O)N1C[C@@H](O)C[C@H]1Cc1c(-c2[nH]c3cc(F)ccc3c2C[C@@H]2C[C@H](O)CN2C(=O)[C@H](CC)NC(=O)[C@H](C)NC)[nH]c2cc(F)ccc12 [Birinapant] | -161 | –
7 | O=C(O)c1ccc(-c2cc3cccnc3c(-c3ccc4nonc4c3)n2)cc1 + CC[C@H](NC(=O)[C@H](C)NC)C(=O)N1C[C@@H](O)C[C@H]1Cc1c(-c2[nH]c3cc(F)ccc3c2C[C@@H]2C[C@H](O)CN2C(=O)[C@H](CC)NC(=O)[C@H](C)NC)[nH]c2cc(F)ccc12 [Birinapant] | -117 | –
8 | N=C(NCCCCCCNC(=N)NC(=N)Nc1ccc(Cl)cc1)NC(=N)Nc1ccc(Cl)cc1 [Chlorhexidine] + CC[C@H](NC(=O)[C@H](C)NC)C(=O)N1C[C@@H](O)C[C@H]1Cc1c(-c2[nH]c3cc(F)ccc3c2C[C@@H]2C[C@H](O)CN2C(=O)[C@H](CC)NC(=O)[C@H](C)NC)[nH]c2cc(F)ccc12 [Birinapant] | -4.24 | –
9 | COc1ccc(-c2nc(N3CCOCC3)c3sc(CN(C)c4ncc(C(=O)NO)cn4)cc3n2)cn1 + CC[C@H](NC(=O)[C@H](C)NC)C(=O)N1C[C@@H](O)C[C@H]1Cc1c(-c2[nH]c3cc(F)ccc3c2C[C@@H]2C[C@H](O)CN2C(=O)[C@H](CC)NC(=O)[C@H](C)NC)[nH]c2cc(F)ccc12 [Birinapant] | -204 | -1340
10 | CC(C)(O)c1cc2nc(-c3cnc(N)nc3)nc(N3CCOCC3)c2s1 + CC[C@H](NC(=O)[C@H](C)NC)C(=O)N1C[C@@H](O)C[C@H]1Cc1c(-c2[nH]c3cc(F)ccc3c2C[C@@H]2C[C@H](O)CN2C(=O)[C@H](CC)NC(=O)[C@H](C)NC)[nH]c2cc(F)ccc12 [Birinapant] | 72.3 | –
11 | Cc1nc(N)ncc1-c1nc(N2CCOCC2)c2sc(C(C)(C)O)cc2n1 + CC[C@H](NC(=O)[C@H](C)NC)C(=O)N1C[C@@H](O)C[C@H]1Cc1c(-c2[nH]c3cc(F)ccc3c2C[C@@H]2C[C@H](O)CN2C(=O)[C@H](CC)NC(=O)[C@H](C)NC)[nH]c2cc(F)ccc12 [Birinapant] | -47.1 | –
12 | O=C(c1cc(Cc2n[nH]c(=O)c3ccccc23)ccc1F)N1CCN(C(=O)C2CC2)CC1 [Olaparib] + CC[C@H](NC(=O)[C@H](C)NC)C(=O)N1C[C@@H](O)C[C@H]1Cc1c(-c2[nH]c3cc(F)ccc3c2C[C@@H]2C[C@H](O)CN2C(=O)[C@H](CC)NC(=O)[C@H](C)NC)[nH]c2cc(F)ccc12 [Birinapant] | -98.9 | -1730
13 | CN(C)/[N+]([O-])=N/Oc1cc(ON[N+](=O)N2CCN(C(=O)c3cc(Cc4n[nH]c(=O)c5ccccc45)ccc3F)CC2)c([N+](=O)[O-])cc1[N+](=O)[O-] + CC[C@H](NC(=O)[C@H](C)NC)C(=O)N1C[C@@H](O)C[C@H]1Cc1c(-c2[nH]c3cc(F)ccc3c2C[C@@H]2C[C@H](O)CN2C(=O)[C@H](CC)NC(=O)[C@H](C)NC)[nH]c2cc(F)ccc12 [Birinapant] | 162 | –
14 | N#Cc1ccc(COC[C@H]2O[C@@H](n3c(NCc4ccc(Cl)c(Cl)c4)nc4c(N)ncnc43)[C@H](O)[C@@H]2O)cc1 + CC[C@H](NC(=O)[C@H](C)NC)C(=O)N1C[C@@H](O)C[C@H]1Cc1c(-c2[nH]c3cc(F)ccc3c2C[C@@H]2C[C@H](O)CN2C(=O)[C@H](CC)NC(=O)[C@H](C)NC)[nH]c2cc(F)ccc12 [Birinapant] | -237 | –
15 | CN1C(=O)C[C@@H](C(=O)N[C@@H](Cc2c[nH]cn2)C(=O)N2CCC[C@H]2C(N)=O)NC1=O [Taltirelin] + CC[C@H](NC(=O)[C@H](C)NC)C(=O)N1C[C@@H](O)C[C@H]1Cc1c(-c2[nH]c3cc(F)ccc3c2C[C@@H]2C[C@H](O)CN2C(=O)[C@H](CC)NC(=O)[C@H](C)NC)[nH]c2cc(F)ccc12 [Birinapant] | 10.4 | –
16 | CN1CCCC(n2nc(Cc3ccc(Cl)cc3)c3ccccc3c2=O)CC1 (stereo unspecified) [Azelastine hydrochloride] + CC[C@H](NC(=O)[C@H](C)NC)C(=O)N1C[C@@H](O)C[C@H]1Cc1c(-c2[nH]c3cc(F)ccc3c2C[C@@H]2C[C@H](O)CN2C(=O)[C@H](CC)NC(=O)[C@H](C)NC)[nH]c2cc(F)ccc12 [Birinapant] | -156 | –
17 | CCOC(=O)N1c2ccc(C(F)(F)F)cc2[C@@H](N(Cc2cc(C(F)(F)F)cc(C(F)(F)F)c2)C(=O)OC)C[C@H]1CC [Torcetrapib] + CC[C@H](NC(=O)[C@H](C)NC)C(=O)N1C[C@@H](O)C[C@H]1Cc1c(-c2[nH]c3cc(F)ccc3c2C[C@@H]2C[C@H](O)CN2C(=O)[C@H](CC)NC(=O)[C@H](C)NC)[nH]c2cc(F)ccc12 [Birinapant] | -42.4 | –
18 | Nc1nc(=O)c2c([nH]1)NCC(CNc1ccc(C(=O)N[C@@H](CCC(=O)O)C(=O)O)cc1)N2C=O (stereo partly specified) [Calcium folinate] + CC[C@H](NC(=O)[C@H](C)NC)C(=O)N1C[C@@H](O)C[C@H]1Cc1c(-c2[nH]c3cc(F)ccc3c2C[C@@H]2C[C@H](O)CN2C(=O)[C@H](CC)NC(=O)[C@H](C)NC)[nH]c2cc(F)ccc12 [Birinapant] | 148 | –
19 | NC[C@H]1O[C@H](O[C@H]2[C@H](O)[C@@H](O[C@H]3O[C@H](CO)[C@@H](O)[C@H](N)[C@H]3O)[C@H](N)C[C@@H]2N)[C@H](O)[C@@H](O)[C@@H]1O [Kanamycin] + CC[C@H](NC(=O)[C@H](C)NC)C(=O)N1C[C@@H](O)C[C@H]1Cc1c(-c2[nH]c3cc(F)ccc3c2C[C@@H]2C[C@H](O)CN2C(=O)[C@H](CC)NC(=O)[C@H](C)NC)[nH]c2cc(F)ccc12 [Birinapant] | -24.6 | –
20 | O=C(NC1CC1)c1cccc(-c2ccc3c(NC(=O)C4CC4)n[nH]c3c2)c1 + CC[C@H](NC(=O)[C@H](C)NC)C(=O)N1C[C@@H](O)C[C@H]1Cc1c(-c2[nH]c3cc(F)ccc3c2C[C@@H]2C[C@H](O)CN2C(=O)[C@H](CC)NC(=O)[C@H](C)NC)[nH]c2cc(F)ccc12 [Birinapant] | 81.8 | –
21 | CN(C)c1nc(Cc2ccc(NC(=O)c3ccc4ccccc4c3)cc2)nc(Cl)c1CC(=O)O + CC[C@H](NC(=O)[C@H](C)NC)C(=O)N1C[C@@H](O)C[C@H]1Cc1c(-c2[nH]c3cc(F)ccc3c2C[C@@H]2C[C@H](O)CN2C(=O)[C@H](CC)NC(=O)[C@H](C)NC)[nH]c2cc(F)ccc12 [Birinapant] | 169 | –
22 | CCc1cccc(CC)c1NC(=O)N1Cc2[nH]nc(NC(=O)c3ccc(N4CCN(C)CC4)cc3)c2C1 + CC[C@H](NC(=O)[C@H](C)NC)C(=O)N1C[C@@H](O)C[C@H]1Cc1c(-c2[nH]c3cc(F)ccc3c2C[C@@H]2C[C@H](O)CN2C(=O)[C@H](CC)NC(=O)[C@H](C)NC)[nH]c2cc(F)ccc12 [Birinapant] | -207 | –
